A selection: hits, their analogues and other compounds. The true share with any hit is near 2.5%.
ULK1 inh: blocks human autophagy kinase ULK1; AlphaScreen Atg13 phosphorylation by ULK1, luminescence; inhibition, % at 5.96 µM; actives 1.9% (n = 30,000); AID 1259251; in the data active = inhibition above about 43%
ASK1 inh: inhibitors of human ASK1 kinase; Q99683; AlphaScreen MKK6 phosphorylation by ASK1, luminescence; inhibition, % at 7.44 µM; actives 0.99% (n = 22,000); in the data active = inhibition above about 35%
Hits are given with their value; – = inactive; · = no result given; ! = a repeat was not active.

SMILES | ULK1 inh | ASK1 inh
NC1CCC(C(=O)Nc2ccc3[nH]ncc3c2)CC1 (centres undefined) | 55! | –
COc1ccc(-c2ncc(C)c(Nc3cc(OC)c(OC)c(OC)c3)n2)cn1 | 55 | –
Cc1cc(O)c2c(c1)Cc1cccc(O)c1C2=O | 44 | ·
O=C(Nc1ccc(N2CCOCC2)cc1)c1cccc(Nc2ccc3ncccc3c2)n1 | 46 | –
CCN(CC)C(=O)C1CCCN(c2nc3c(Nc4ccc(Oc5ccccc5)cc4)ncnc3n2C(C)C)C1 (centres undefined) | – | –
CCCNc1nc(OC)nc(-c2c(C)noc2C)n1 | – | –
c1ccc(Nc2ccnc(N3CCN(Cc4ccc5c(c4)OCO5)CC3)n2)cc1 | – | –
CN(C)C(=O)c1ncccc1Nc1cc(Nc2ccc3c(c2)CC(=O)N3)ncc1C(F)(F)F | – | –
Cn1cc(-c2cc(Nc3ccc(N4CCOCC4)cc3)ncc2F)cn1 | – | –
CNC(=O)c1ncccc1Nc1cc(Nc2ccc(C(=O)N(C)C)cn2)ncc1C(F)(F)F | 56 | –
COc1cccc(CCNC(=O)c2nnc(-c3ccccc3)o2)c1 | – | ·
CC(C)n1cnc2c(Nc3ccccc3)nc(Nc3ccc4ncccc4c3)nc21 | 51.7 | –
Cc1cnc(-c2ccc(N3CCOCC3)nc2)nc1Nc1ccc(Oc2ccccc2)cc1 | – | –
c1ccc(CNc2nc(N3CCN(Cc4ccc5c(c4)OCO5)CC3)nc3c2ncn3C2CCCCC2)cc1 | – | –
CCCNc1nc(Nc2cccc(N(C)C)c2)nc2c1ncn2Cc1ccc(C(F)(F)F)cc1 | – | –
Cc1ccc(-c2cccc3cnc(Nc4ccc(C(=O)NC5CC5)cc4)nc23)cn1 | 62 | –
c1ccc(OCCNc2nc(Nc3ccc(-n4ccnc4)cc3)nc3nc[nH]c23)cc1 | 53 | –
COc1ccc(S(=O)(=O)NCc2nc(-c3ccncc3)nn2S(=O)(=O)c2ccc(OC)cc2)cc1 | – | –
COc1cc(Nc2ncc(C)c(Nc3ccccc3)n2)cc(OC)c1OC | 73 | –
O=C(Nc1ccc2[nH]ncc2c1)C1COc2ccccc2O1 (centres undefined) | – | –
COc1cc(-c2cn[nH]c2)cc2c(=O)[nH]c(C(N)c3cccc(Cl)c3)nc12 (centres undefined) | – | –
Brc1ccc(CNc2nccc(Nc3ccncn3)n2)cc1 | – | –
Cc1cnc(Nc2ccc(-n3ccnc3)cc2)nc1NCCO | 50 | –
CCN(CC)C(=O)C1CCCN(c2ccc(-n3cc(CC(=O)Nc4ccc(Oc5ccccc5)cc4)c4ccccc43)nn2)C1 (centres undefined) | – | –
c1ccc(Nc2nc(NCCOc3ccccc3)c3[nH]cnc3n2)cc1 | – | –
SMILES | ULK1 inh | ASK1 inh
CC(C)n1cnc2c(Nc3ccccc3)nc(Nc3ccncc3)nc21 | 45.9 | –
FC(F)(F)c1ccc(Cn2cnc3c(NCc4cccc(C(F)(F)F)c4)nc(Nc4ccccc4)nc32)cc1 | – | –
O=C(NCc1nc2ccccc2[nH]1)c1cncc(-c2csc3ccccc23)c1 | – | –
Cc1ncn(-c2ccc(Nc3ncc4cccc(-c5ccn[nH]5)c4n3)cc2)n1 | – | –
Cn1c(=O)[nH]c(N2CCOCC2)c(Cc2ccc(C#N)cc2)c1=O | – | ·
c1ccc(Nc2nccc(NC3CC3)n2)nc1 | – | –
Cc1ncn(-c2ccc(Nc3ncc(Cl)c(-c4ccnn4C)n3)cc2)n1 | 64.4 | –
Cc1ncn(-c2ccc(Nc3ncc4cccc(-c5cnn(-c6ccccc6)c5)c4n3)cc2)n1 | – | –
NC(=O)c1cnc(-c2csc3ccccc23)s1 | – | –
Cc1ccc(C(=O)Nc2ccc(-n3c(C)nc4ncccc4c3=O)cc2)cc1C | – | ·
CCC(NC(C)C)C(O)c1ccc(O)c(O)c1 (centres undefined) | – | ·
Cc1ccc2[nH]c(C(=O)O)c(C=O)c2c1 | – | ·
Cc1nc(NCCCC(=O)O)c2oc3ccccc3c2n1 | – | ·
Cc1ccc(-c2cccc3cnc(Nc4ccc(-n5cnc(-c6ccccn6)n5)cc4)nc23)cn1 | – | –
c1ccc(OCCNc2nc(Nc3cccnc3)nc3nc[nH]c23)cc1 | 48 | –
Cc1ncn(-c2ccc(Nc3ncc4cccc(-c5cn[nH]c5C)c4n3)cc2)n1 | 54.7 | –
O=C(c1cccc(Nc2nccc(-c3ccc4c(=O)[nH]c(C5CC5)nc4c3)n2)c1)N1CCCC1 | 65 | –
CCN(CC)C(=O)C1CCCN(c2nc(NCCN(C(C)C)C(C)C)c3ncn(-c4ccccc4)c3n2)C1 (centres undefined) | – | –
COc1cc(Nc2ncnc3c2nc(-c2ccccc2)n3C(C)C)cc(OC)c1OC | – | –
c1cc(Nc2ccc(N3CCOCC3)cc2)nc(-c2ccc(N3CCOCC3)nc2)n1 | 60 | –
COCCCNC(=O)Cn1cc(/C=C(\C#N)C(=O)NCc2cccs2)c2ccccc21 | – | ·
